The structures appear in SMILES notation. About 120 (0.25%) of roughly 48,000 compounds were called active. Roughly 4% stayed inconclusive and do not appear here. The call rests on the fitted dose curve; in most records, active means well fitted activation curve with a large enough effect; inconclusive means small, poorly fitted or top-dose-only effect, or another doubt; inactive means no such curve, though single readings can be large or run the other way. Shown is part of a subset that was picked to be rich in actives. A call without a number means that no potency is given here.
Potency means the concentration at half of the fitted maximal effect.

This assay in a line: Primary qHTS for Identification of Small Molecule Activators of Huntingtin-Antisense Promoter Activity. Further: nearly all actives have a fitted effect of over 55% in size. The following applies: HEK293 HTT-AS promoter firefly luciferase reporter (activity 0% = vehicle and -100% = no light), 24 h; series mostly up to 57.5 µM. The source says: Assay Provider: Russell L. Margolis M.D.
Department Neurology, Johns Hopkins University School of Medicine, Baltimore, MD
Huntington's Disease (HD) is a neurodegenerative disorder caused by a CAG repeat expansion in exon 1 of huntingtin (HTT). While there are currently no disease-modifying treatments for HD, recent efforts have focused on development of nucleotide-based therapeutics to lower HTT expression. As an alternative to siRNA or oligonucleotide methods, we hypothesized that suppression of HTT expression might be accomplished by small molecules that either (1) directly decrease HTT expression by suppressing HTT promoter activity or (2) indirectly decrease HTT expression by increasing the promoter activity of HTT-AS, the gene antisense to HTT that appears to inhibit expression of HTT.
We developed and employed a high throughput screen for modifiers of HTT and HTT-AS promoter activity using luminescent reporter HEK293 cells; of the 52,041 compounds tested, we identified 898 replicable hits. We used a rigorous stepwise approach to assess compound toxicity and the capacity of the compounds to specifically lower huntingtin protein in 5 different cell lines, including HEK293 cells, HD lymphoblastoid cells, mouse primary neurons, HD iPSCs differentiated into cortical-like neurons, and HD hESCs. We found no compounds which were able to lower huntingtin without lowering cell viability in all assays, though the potential efficacy of a few compounds at non-toxic doses could not be excluded.
SEQUENCE No. (1, 2, 3, etc.); […] (e.g., Cells, Incubation, Reagent, etc.); VALUE and DESCRIPTION.
1; Reagent; 4 uL; 2,500 Hek293 luciferase reporter cells per wells
3; Compound; 23 nL; Control inhibitor / compound library
5; Reagent; 2.5 uL; Firefly Luc reagent; Dual-Glo Luciferase Reporter Assay System (Promega)
6; Time; 10 min; room temperature incubation
7; Detection; Luminescence; FLuc
NOTES (numbers refer to sequence above)
1; High-throughput screening, measuring luminescence from a Hek293 luciferase reporter, was performed in 1,536 well white-walled tissue-culture treated plates. 2,500 cells were plated in 4 µL of Opti-MEM per well using a Multidrop Combi Reagent Dispenser (ThermoFisher).
2; Assay plates were cultured for 24 hours.
3; Control inhibitor (PTC124; final concentration of 50 uM) and compound library (at final concentrations of 460 nM - 57.5 uM) were added to the assay plate using the Kalypsis Pintool Robotic System equipped with 1536 pinheads.
4; Cells were then incubated for 24 hours at 37 degrees C prior to luminescence measurements.
5; In all cases, luminescence was measured using the Dual-Glo Luciferase Reporter Assay System (Promega) following the manufacturer's instructions.
6; Room temperature incubation.
7; Luminescence signal was obtained using the PerkinElmer ViewLux plate reader. Results were normalized to vehicle control (0% activity) and zero RLU (-100% activity).
A general note: In qHTS, concentration-response curves come from the screen itself.
Take `COc1ccc2c(c1)c(N1CCCC1=O)c(C(=O)Nc1ccccc1C(F)(F)F)n2C`: the activity change, positive = activation result was “inactive”. For the compound `Cc1ccccc1CNC(=O)CSc1nnc(C)c2c(C)n(-c3ccccc3)nc12`, the activity change, positive = activation entry was “inactive”. Regarding `CCn1c(C)c(C)c2cc(C(=O)N3CCN(c4cccc(C)c4C)CC3)ccc21`, the activity change, positive = activation result is “inactive”. With `COc1ccc(OC)c(-c2noc(N3CCN(c4cc(Cl)ccc4C)CC3)n2)c1`, the activity change, positive = activation result is “inactive”. Turning to `O=C(CN1C(=O)COc2ccc(S(=O)(=O)N3CCOCC3)cc21)N1CCN(c2cccc(Cl)c2)CC1`, the activity change, positive = activation entry is “inactive”. With `CCc1ccc(C2C(C(=O)Nc3ccccc3)=C(C)Nc3c(C(=O)Nc4ccc(C)cc4)cnn32)cc1` (stereo not given), the activity change, positive = activation result was “inactive”. `CCCN(CCC)C(=O)C(Cc1ccccc1)NS(=O)(=O)c1ccc2c(c1)c(=O)n(C)c(=O)n2C` (stereo not given): the activity change, positive = activation entry was “inactive”.

For the compound `Cc1cc(Br)ccc1NC(=O)Cn1cnc2sc(C)c(S(=O)(=O)N3CCN(C)CC3)c2c1=O`, the activity change, positive = activation result was “inactive”.

In the case of `COc1ccc(NC(=O)CCCc2nnc3n(CCC(C)C)c(=O)c4sccc4n23)c(OC)c1`, the activity change, positive = activation result is “inactive”. As for `COc1ccc(-c2nc3sc(CCNC(=O)C(C)(C)C)c(C)n3n2)cc1`, the activity change, positive = activation entry is “inactive”. Take `Cc1ccc2nc(CNC(=O)c3ccccc3)[nH]c2c1`: the Potency was 4.47 µM (active).

For the compound `O=C(CN1CCSc2ccccc21)N1CCN(c2ccccc2)CC1`, the activity change, positive = activation result is “inactive”. As for `COc1ccc(CCNC(=O)c2ccc(CSCc3ccc(C)cc3)o2)cc1OC`, the activity change, positive = activation entry was “inactive”. For the compound `CO[C@@H]1[C@@H](O)[C@H](O)[C@@H](n2c3c(Cl)cccc3c3c4c(c5c6cccc(Cl)c6[nH]c5c32)C(=O)NC4=O)O[C@@H]1CO`, the activity change, positive = activation entry was “inactive”. Still for that read-out and setting: the same measure for `COc1ccc(C)cc1-n1c(-c2ccc(C)cc2)cc2c1CC(C)(C)CC2=O`: “inactive”; for `CCOC(=O)c1c(C)[nH]c(C)c1S(=O)(=O)N1CCCC(C(=O)NCc2ccccc2Cl)C1` (stereo not given): “inactive”; for `CCCNC(=O)C1CCN(c2nc3ccc(C)cc3[nH]2)CC1`: “inactive”.

In the case of `Cc1ccc(C)c(N2CCN(c3ccc4cc(S(=O)(=O)N5CCC(C)CC5)ccc4n3)CC2)c1`, the activity change, positive = activation result was “inactive”.

With `COc1cccc(-n2ccn(CC(=O)NCc3ccc(C)cc3)c(=O)c2=O)c1`, the activity change, positive = activation result was “inactive”. Same read-out and setting: for `COc1cccc(C(c2c(O)cc(C)n(Cc3ccco3)c2=O)N2CCN(c3ccccc3)CC2)c1` (stereo not given) the value was “inactive”. With `CCCOC(=O)c1c(NC(=O)c2cc3nc(-c4ccc(OC)cc4)cc(C(F)(F)F)n3n2)sc2c1CCCC2`, the activity change, positive = activation result was “inactive”. Consider `CCOc1cc(C=C2C(=O)N(c3ccccc3)N=C2C)cc(Cl)c1OCC(=O)OC`, for which the activity change, positive = activation entry is “inactive”. Turning to `Cc1ccc(CNS(=O)(=O)c2ccc(-c3cc(C(F)(F)F)on3)s2)cc1`, the activity change, positive = activation result was “inactive”. The same measure, in the same setting: for `COc1ccc(-c2onc(C)c2C)cc1S(=O)(=O)NCCc1ccccc1` the value was “inactive”; for `CC(=O)c1ccc(NC(=O)c2nc3nc(C)cc(C(F)F)n3n2)cc1`, “inactive”.

The values are drawn from PubChem BioAssay AID1508624 (National Center for Advancing Translational Sciences (NCATS), 2021).
